# Results filed as inconclusive are left out. Values without a mark were called inactive. The call rests on the fitted dose curve.
# Assay: qHTS for Inhibitors of Cell Surface uPA Generation: Wild-type Protective Antigen (WT-PrAg) Counterscreen for Cherry-picked Compounds; further: 0% is about no effect
# Settings: cells, WT protective antigen toxicity counterscreen; series mostly up to 115 µM; activity (protection): at the top concentration
row,SMILES,activity (protection) [%]
1,C=C(C(=O)O)C1CCC2(C)CCCC(C)(O)C2C1 (stereo not given),-0.0048
2,Cc1ccc(-n2nc3c(c2NC(=O)c2ccc4c(c2)OCO4)CS(=O)C3)c(C)c1 (stereo not given),2.92
3,COc1cc(CN2CCNC(=O)C2CC(=O)NCCCC2CCCC2)cc(OC)c1 (stereo not given),-2
4,CCS(=O)c1scc(-c2ccc(Cl)cc2)c1C#N (stereo not given),-2.44
5,Cc1cnc(CNC(=O)C2CCC(=O)N(CCc3cccc(F)c3)C2)[nH]1 (stereo not given),-0.804
6,O=C(NCCN1CCOCC1)c1ccc2c(c1)N(Cc1ccc(Cl)cc1)CCS2,1.37
7,O=C(c1cc2cc([N+](=O)[O-])ccc2s1)N1CCOCC1,-1.68
8,O=C(NC1CC1)C1CCCN(C(=O)NC2CCCCC2)C1 (stereo not given),-1.16
9,O=C(COc1ncnc2sccc12)Nc1cccc(S(=O)(=O)N2CCCC2)c1,-0.649
10,O=C(NNC(=O)c1cccnc1)c1ccncc1,-0.865
11,Cc1ccc(S(=O)(=O)Nc2nc(C)cc(N/N=C/c3ccc(O)cc3)n2)cc1,-1.92
12,C#CCOCCOCCOCCNc1nc(N2CCOCC2)nc(N2CCN(C(=O)[C@H](CCC(=O)O)n3cc([C@@H](N)CCCCN)nn3)CC2)n1,-0.0828
13,Cc1ccc(NC(=O)CSc2nncn2N)cc1C,2.11
14,Cc1cc(C)n2c(SCC#N)nnc2n1,-0.12
15,COc1ccc(CC(=O)OCC(=O)NNC(=O)c2ccccc2)cc1,-1.54
16,COc1ccc(C(=O)N[C@H](C(=O)NCc2cccs2)C(C)C)cc1,-0.821
17,O=C(Nc1cccc(NC(=O)c2ccc(F)cc2)c1)c1ccc(F)cc1,0.799
18,COc1cccc(C(=O)NCC(c2ccco2)N2CCc3ccccc3C2)c1 (stereo not given),0.587
19,CCCCNc1c(-c2ccc(-c3cccc(Cl)c3)cc2)nc2ccccn12,-2.18
20,Cc1cnc(CNC(=O)CC2C(=O)NCCN2Cc2ccccc2C(F)(F)F)cn1 (stereo not given),0.0975

row,SMILES,activity (protection) [%]
1,CCc1ccccc1NC(=O)CN(C)C(=O)CSc1nnc(Nc2cccc(C)c2C)s1,-1.81
2,CC1(C)CC(=O)C([N+](=O)[O-])=C(NCCCC(=O)O)C1,1.57
3,O=C(NNC(=O)c1cccc(-n2cccc2)c1)c1ccc(F)cc1,-0.872
4,CCN1CCN(C(c2ccccc2)c2nnnn2Cc2ccc3c(c2)OCO3)CC1 (stereo not given),1.36
5,Cc1ccc(S(=O)(=O)N2CCN(C(=O)c3n[nH]c(=O)c4ccccc34)CC2)cc1,-0.765
6,COc1ccc(C2=C/C(=C\c3ccccc3OC(C)=O)C(=O)O2)cc1,-1.93
7,C[C@@H](NC(=O)c1nc[nH]c1C(=O)NCc1ccc(CNC(=O)OC(C)(C)C)cc1)c1ccccc1,-1.9
8,CC(=O)c1ccc(N2CCN(C(=S)NCc3ccco3)CC2)cc1,-1.46
9,CCOC(=O)c1c(C)oc2ccc(OC(=O)COc3c(F)c(F)c(F)c(F)c3F)cc12,-0.307
10,C=CCNC(=S)NCC=C,1.06
11,O=C(O)c1ccc(-n2nnnc2SCc2cccc(Br)c2)cc1,-1.44
12,CN(/N=C/c1cc(Cl)cc(Cl)c1O)C(=S)NC(C)(C)C,-2.11
13,CC(=O)c1ccc(OCCCCOc2ccc(C(C)=O)cc2)cc1,-0.376
14,O=C(O)CSc1nnc(COc2ccccc2)n1-c1ccccc1,-0.315
15,Cc1ccc(C(O)(COC(=O)C(C)C)COC(=O)C(C)C)c(O)c1,-1.61
16,COCCNC(=S)N(CCc1c(C)[nH]c2ccccc12)Cc1ccco1,-1.52
17,O=C(C[C@H]1C[C@H](C(=O)N2CCOCC2)[C@@]2(CCC3CCCC3)c3[nH]c4cc(-c5ccco5)ccc4c3CCN2C1=O)NCc1cccc(C(F)(F)F)c1,-0.785
18,CCOC(=O)C1(CC2CCCCO2)CCN(Cc2nccn2-c2cccc(C)c2)CC1 (stereo not given),-2.03
19,c1cncc(C2CCCCN2)c1 (stereo not given),0.201
20,COc1ccc(-c2cc(-c3ccccc3)nc3ncnn23)cc1,-1.59

# Reference: PubChem BioAssay AID720518 (National Center for Advancing Translational Sciences (NCATS), 2013)
